From PubChem BioAssay AID1259376 (The Scripps Research Institute Molecular Screening Center, 2018) come the findings set out here.

Among all 4,700 compounds or so, about 360 (7.7%) were called active.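 How the source made its calls: active means inhibition above a cutoff derived from the DMSO control wells (cut at about 30% in these data); inactive means the rest.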 Only a sample is shown.

A short description of the assay: AlphaScreen optical interference compounds, counter-screen for MITF inhibitor project, biochemical, triplicate (AID 1259376). The settings on record: LysRS AlphaScreen counterscreen, signal interference, at 2.6 µM, stronger effect = higher value.
In general, inhibition refers to the drop in the measured response relative to a control, in per cent. On to `NS(=O)(=O)c1cccc(NC(=O)COc2ncnc3sc(-c4ccccc4)cc23)c1`, for which the inhibition is 20.8% (inactive).
The same measure for `C/C(N)=C(/C#N)C(=O)COC(=O)c1c2c(nc3ccccc13)/C(=C/c1ccco1)CC2`: -24.2% (inactive).
The same measure for `O=C(O)CCCCC1SCC2NC(=O)NC21O` (stereo not drawn): 98.9% (active); for `COc1ccc(CN2CCN(Cc3ccccc3OC)CC2)cc1Br`: 7.62% (inactive); for `CC1CCC2C(=O)N(c3ccc(I)cc3)C(=O)C2C1` (stereo not drawn): 0.06% (inactive).
Take `CC(=O)N1CCN(C(=O)c2ccc(N3CC4CC(C3)c3cccc(=O)n3C4)c(NC(=O)c3cccnc3)c2)CC1` (stereo not drawn): the inhibition is -7.87% (inactive).
Next, `COc1ccc2c(c1)CC(C(=O)Nc1ccc(-c3cn[nH]c3)cc1OCc1ccccc1)CO2` (stereo not drawn): 22.5% (inactive).
Take `O=[N+]([O-])c1ccccc1CN1CCN(Cc2cccnc2)CC1`: the inhibition is 12.2% (inactive).
The same measure for `COCc1nc2ccccc2n1CCc1noc(-c2ccco2)n1`: -8.54% (inactive).
Next, `CCc1ccc(NC(=O)CS(=O)CC(=O)NCCCc2ccccc2)cc1` (stereo not drawn): -4.98% (inactive).
Next, `CC(C)c1ccc(C2/C(=C(/O)c3ccccc3)C(=O)C(=O)N2CCN(C)C)cc1` (stereo not drawn): 15.2% (inactive); `CCN(Cc1ccccc1)Cc1ccc([N+](=O)[O-])cc1`: -3.54% (inactive); `COC(=O)C1(C)NC(c2ccc(C)cc2)C2C(=O)N(c3ccc(F)cc3)C(=O)C21` (stereo not drawn): 11.6% (inactive).
For the molecule `Cc1ccc(C)c(OCCN2CCOCC2)c1C`, the inhibition was 17.5% (inactive).
Next, `COc1ccc2c(c1)CC(C(=O)Nc1ccc(-c3cn[nH]c3)cc1OCC(N)=O)CO2` (stereo not drawn): 16.5% (inactive).
The same measure for `CC(c1ccccn1)N(CCN(C)C)C(=S)Nc1ccccc1F` (stereo not drawn): 100% (active); for `CC(=O)c1ccc(NC(=O)C(C)NCc2ccc(C)cc2)cc1` (stereo not drawn): 15.9% (inactive).
Next, `O=S(=O)(c1ccc(F)cc1)N1CCN(Cc2ccccc2C(F)(F)F)CC1`: 12.8% (inactive).
As to `COc1ccc(NC(=O)CN2CCN(C)CC2)c(OC)c1`, the inhibition is 13.8% (inactive).
As for `COc1ccc(CN2CCC(C(=O)N3CCN(Cc4ccccc4)CC3)CC2)cc1`, the inhibition is 8.38% (inactive).
Regarding `CCCn1c(C)cc(-c2csc(NC(=O)Cc3ccsc3)n2)c1C`, the inhibition is 12% (inactive).
Next, `CC(=O)N1CCN(CC(=O)Nc2ccc(C)c(F)c2)CC1`: 5.18% (inactive); `COc1cc(CN2CCN(Cc3ccccc3Cl)CC2)cc(OC)c1OC`: 13% (inactive).
Next, `Cc1cc(NC(=O)/C=C/C(=O)N(CC(=O)NC2CCCC2)c2ccc(F)cc2)no1`: 10.1% (inactive); `O=[N+]([O-])c1ccccc1CN1CCN(Cc2ccccc2C(F)(F)F)CC1`: 9.98% (inactive).
For `Cn1c(=NC(=O)COc2ccccc2)sc2cc(S(C)(=O)=O)ccc21`, the inhibition is 12.4% (inactive).
Next, `CC(C)(C)NCC(=O)Nc1c2c(nc3ccccc13)N(Cc1ccccc1)CC2`: 15.5% (inactive); `NC(=O)COC(=O)/C=C/c1ccc(I)o1`: 16.2% (inactive).
The same measure for `COCCCN1C(=O)c2cccc3c(C(=O)c4ccccc4)ccc(c23)C1=O`: 12.9% (inactive); for `CCN(CC(=O)NCc1ccc(Cl)cc1)Cn1nnc2ccccc21`: -7.45% (inactive); for `CCC(C)c1ccccc1NC(=O)CN(C)CC(=O)Nc1ccccc1SC` (stereo not drawn): 3.28% (inactive).
Next, `Cc1ccc(C(C)C)c(OCCN2CCNCC2)c1`: -3.79% (inactive); `CCOc1cccc(C2C(C(=O)OCCOc3ccccc3)=C(C)NC3=C2C(=O)CCC3)c1` (stereo not drawn): 14.4% (inactive).
For the molecule `O=C(Nc1ccc2c(c1)OCO2)C(c1ccccc1)N(Cc1ccccc1)Cc1ccccc1` (stereo not drawn), the inhibition is -2.62% (inactive).
The same measure for `COc1cc(CN2CCN(Cc3cc(OC)c(OC)cc3OC)CC2)cc(OC)c1`: -0.77% (inactive); for `O=C(NN1C(=O)c2ccccc2C1=O)c1cccc(F)c1`: -4.68% (inactive).
Next, `Cc1ccc(NC(=O)CNCCCSc2ccccc2)cc1C`: 20.6% (inactive); `Cc1cc(OCCN2CCN(C)CC2)ccc1C(C)C`: 4.96% (inactive).
Take `O=C(O)CCCCCNC(=O)/C(=C\c1ccco1)NC(=O)c1ccccc1`: the inhibition is -2.96% (inactive).
Take `CC(C)CO/N=C1\C[C@@H](O)[C@@H](O)[C@@H]2[C@@H]3C(=O)N([C@@H](C)c4ccccc4)C(=O)[C@@H]3CC[C@@H]12`: the inhibition was -1.34% (inactive).
The same measure for `Cc1cc(NC(=O)CNCCCN(C)C)no1`: 1.07% (inactive); for `COc1ccc(OCCn2ccnc2C)cc1`: -3.46% (inactive).
The same measure for `CSc1ccc(CN2CCN(Cc3cccc(Oc4ccccc4)c3)CC2)cc1`: 6.5% (inactive); for `O=C(CN1CCN(CC(=O)c2ccco2)CC1)Nc1ccc(Cl)c(Cl)c1`: 10.6% (inactive); for `CCOc1ccc(OCCCCNCCO)cc1`: 15.9% (inactive).
Next, `CCOc1ccc(CN2CCCN(C)CC2)cc1`: 0.42% (inactive); `c1cc2c(cc1CNc1nc(Nc3ccc(N4CCOCC4)cc3)c3ncn(C4CCCCC4)c3n1)OCO2`: -14.4% (inactive).
Consider `CCOc1cc(CN2CCN(Cc3ccccn3)CC2)ccc1OC`, for which the inhibition is 17.5% (inactive).
Next, `Brc1cccc(CN2CCN(Cc3cccnc3)CC2)c1`: -5.02% (inactive).
The same measure for `CN(C)c1cccc(Nc2ccc(-c3cccc(C=O)c3)cn2)c1`: 73.1% (active); for `O=C1NC(c2ccccc2[N+](=O)[O-])C(C(=O)c2cccs2)C(O)(C(F)(F)F)N1` (stereo not drawn): 12.5% (inactive); for `COc1cc(OC)c(OC)cc1CN1CCN(Cc2ccc(F)cc2)CC1`: -4.28% (inactive).
On to `OCCOCCN1CCN(Cc2ccc(Cl)cc2)CC1`, for which the inhibition is 3.33% (inactive).
The same measure for `N#C/C(=C/c1ccc(-c2ccc3c(c2)C(=O)NC3=O)o1)C(=O)O`: 13.4% (inactive).
The same measure for `Cc1cc(S(=O)(=O)Nc2ccc3c(c2)OCCO3)ccc1-n1cnnn1`: 14% (inactive).
On to `COc1ccc(CN2CCCC(C(=O)N3CCCCC3)C2)cc1` (stereo not drawn), for which the inhibition is -1.29% (inactive).
Next, `COc1ccc(CN2CCN(C3CCC(C)CC3)CC2)c(OC)c1OC` (stereo not drawn): -12.1% (inactive); `COc1ccc(C2C(C(C)=O)=C(C)N=C3SCC(=O)N32)c(OC)c1` (stereo not drawn): -6.53% (inactive); `COc1ccc(Cn2nnc(C(=O)Nc3cccc(Cl)c3)c2N)cc1`: 14.3% (inactive).
Next, `c1cc2c(cc1CN1CCN(C3CCCCC3)CC1)OCO2`: 2.75% (inactive); `O=c1c2ccccc2ncn1CCCCOc1ccccc1F`: 7.91% (inactive).
Next, `c1ccc(-n2cc(CN3CCOCC3)c(-c3ccc4c(c3)OCCO4)n2)cc1`: 10% (inactive); `COc1ccc(C(CNCc2cc(=O)oc3cc4c(cc23)CCC4)N2CCOCC2)cc1` (stereo not drawn): 13% (inactive); `COc1cccc(CN2CCN(C(=O)c3ccccc3F)CC2)c1`: -7% (inactive).
Regarding `Fc1cccc(CN2CCN(C3CCC(c4ccccc4)CC3)CC2)c1` (stereo not drawn), the inhibition was 21.8% (inactive).
The same measure for `c1cncc(CCNc2ccc3ncc(-c4cc5ccccc5o4)n3n2)c1`: 6.63% (inactive); for `Cc1nnc(N2CCC(Cc3ccccc3)CC2)c2ccccc12`: 6.39% (inactive).
Consider `O=C(Cc1cccs1)N/N=C\C=C\c1ccco1`, for which the inhibition is -6.28% (inactive).
`CCN(CC)CCN1COc2c(cc(Cl)c3cccnc23)C1`: the inhibition is 100% (active).
The same measure for `COC(=O)C(C)CN1CCN(Cc2ccc3c(c2)OCO3)CC1` (stereo not drawn): 13.8% (inactive).
Next, `CCN1CCN(CCCCOc2ccccc2F)CC1`: 6.82% (inactive); `Cc1ccc(OCCCCNCCN2CCOCC2)c(Br)c1`: 13.8% (inactive).
For `CCN1CCN(CCOCCOc2ccc([N+](=O)[O-])cc2)CC1`, the inhibition was 9.29% (inactive).
The same measure for `Cn1c(-c2ccc(F)cc2)cnc1NCc1cccnc1`: -4.79% (inactive); for `N#Cc1nc(COc2cccc(Cl)c2)oc1NCCCn1ccnc1`: 65.7% (active).
The same measure for `CCSc1ccccc1C(=O)N1CCN(c2ccc(-c3ccccn3)nn2)CC1`: 101% (active).
Next, `Cn1c(=O)oc2cc(S(=O)(=O)N3CCC(C(=O)NC(C)(C)C)CC3)ccc21`: 0.26% (inactive); `Cc1ccc(C)n1C(Cc1ccccc1)C(=O)O` (stereo not drawn): -2% (inactive); `C=CCNC(=O)c1sc(=S)n(CC)c1N`: -4.06% (inactive).
`O=C(c1cccs1)N1CCC(N2CCN(Cc3ccccc3)CC2)CC1`: the inhibition is -5.37% (inactive).
Next, `CSc1ccc(CN2CCN(S(=O)(=O)c3ccc([N+](=O)[O-])cc3)CC2)cc1`: 30% (active); `CC1CCCC(N2CCN(Cc3ccccc3Cl)CC2)C1` (stereo not drawn): -7.94% (inactive).
Next, `CCCS(=O)(=O)N1CCN(C(C)C)CC1`: 9.53% (inactive); `COc1ccc(Br)cc1CN1CCN(CCOCCO)CC1`: -5.73% (inactive); `Cc1cccc(OCCN2CCNCC2)c1C`: -1.28% (inactive).
The same measure for `COc1ccc(CN2CCN(Cc3cccc(Br)c3)CC2)c(OC)c1`: 22.2% (inactive); for `O=C1c2ccccc2C(O)N1Cc1ccccc1Cl` (stereo not drawn): 0.5% (inactive).
Consider `COc1cc(CN(CCN(C)C)Cc2ccccc2)cc(OC)c1`, for which the inhibition was 2.44% (inactive).
For `C=CCn1c(SCC(=O)Nc2nc3ccccc3s2)nc(O)cc1=O`, the inhibition was -1.43% (inactive).
The same measure for `O=C(C1CCN(Cc2nc3ccccc3[nH]2)CC1)N1CCN(c2ccccn2)CC1`: 13.8% (inactive).
The same measure for `CCN(CC)C(=O)C1CCCN(Cc2cccc(Cl)c2)C1` (stereo not drawn): 14.2% (inactive); for `Cc1cccc(NC(=O)CNCCN2CCCCC2)c1C`: 12.4% (inactive).
On to `CN(CCc1ccccn1)Cc1cccnc1`, for which the inhibition is 22.1% (inactive).
Next, `CC[C@@H]1NC(=O)[C@H]2CN(C(=O)NCc3ccccc3)CCN2C1=O`: 2.23% (inactive).
Next, `CCN(CCN(C)C)Cc1c(Cl)cccc1Cl`: -9.64% (inactive); `CSc1nnc(SCc2nc3sc(C(=O)O)c(C)c3c(=O)[nH]2)s1`: 11.5% (inactive).
The same measure for `CCc1ccc(OCCCCn2ccnc2)cc1`: 0.71% (inactive).
With `O=S(=O)(c1ccc(Br)cc1Cl)N1CCN(CCc2ccncc2)CC1`, the inhibition is 16.2% (inactive).
Next, `CC1CN(CCOc2ccccc2[N+](=O)[O-])CC(C)O1` (stereo not drawn): 13.4% (inactive); `COC(=O)c1cccc(NS(=O)(=O)c2ccc3ccccc3c2)c1C`: 21.9% (inactive).
For the molecule `COc1ccc(Br)cc1CN1CCN(C(=O)c2cccnc2)CC1`, the inhibition is -9.47% (inactive).
In the case of `Cc1n[nH]c(=O)nc1N/N=C/c1cccs1`, the inhibition is 100% (active).
Next, `Nc1ccc(S(=O)(=O)O)c2cc(S(=O)(=O)O)cc(O)c12`: 38.9% (active); `Cc1nc(NC2CC2)cc(-c2ccc(F)cc2)n1`: 14.2% (inactive); `CN(CCc1ccccn1)CC(=O)N1CCc2ccccc21`: -7.9% (inactive).
Next, `COc1cc(CN2CCN(C(=O)C(c3ccccc3)c3ccccc3)CC2)cc(OC)c1OC`: 9.83% (inactive).
Next, `CCCCC(=O)NCc1ccc(F)cc1`: 10.9% (inactive); `COc1cc(CN2CCN(Cc3ccc(OC)c(OC)c3)CC2)cc(OC)c1`: 1.7% (inactive); `CCCCCOc1ccc(OC(=O)c2ccc(-c3ccc(CCC)cn3)cc2)cc1`: 9.51% (inactive).
For `CCN1CCN(CCOc2ccc(-c3ccccc3)cc2)CC1`, the inhibition was 9.15% (inactive).
The same measure for `CCOc1ccccc1N1CCN(Cc2cc(OC)c(O)c([N+](=O)[O-])c2)CC1`: 16.9% (inactive).
With `CC(=O)c1cccc(N2C(=O)c3cccnc3C2=O)c1`, the inhibition was 27.9% (inactive).
The same measure for `O=C(OCCN1CCOCC1)c1c(Cl)nc2sccn12`: 10.9% (inactive).
